This passage reports outcome results from PubChem BioAssay AID504895 (National Center for Advancing Translational Sciences (NCATS), 2011).

SMILES strings stand for the structures. Records with an inconclusive call do not appear. Active and inactive are the calls of the source. The call rests on the fitted dose curve; in most records, active means well fitted curve in the direction sought with a large enough effect; inconclusive means small, poorly fitted or top-dose-only effect, or another doubt; inactive means no such curve, though single readings can be large or run the other way.

Chain of Protein phosphatase EYA2 (Homo sapiens) (O00167 whole entry, looked up): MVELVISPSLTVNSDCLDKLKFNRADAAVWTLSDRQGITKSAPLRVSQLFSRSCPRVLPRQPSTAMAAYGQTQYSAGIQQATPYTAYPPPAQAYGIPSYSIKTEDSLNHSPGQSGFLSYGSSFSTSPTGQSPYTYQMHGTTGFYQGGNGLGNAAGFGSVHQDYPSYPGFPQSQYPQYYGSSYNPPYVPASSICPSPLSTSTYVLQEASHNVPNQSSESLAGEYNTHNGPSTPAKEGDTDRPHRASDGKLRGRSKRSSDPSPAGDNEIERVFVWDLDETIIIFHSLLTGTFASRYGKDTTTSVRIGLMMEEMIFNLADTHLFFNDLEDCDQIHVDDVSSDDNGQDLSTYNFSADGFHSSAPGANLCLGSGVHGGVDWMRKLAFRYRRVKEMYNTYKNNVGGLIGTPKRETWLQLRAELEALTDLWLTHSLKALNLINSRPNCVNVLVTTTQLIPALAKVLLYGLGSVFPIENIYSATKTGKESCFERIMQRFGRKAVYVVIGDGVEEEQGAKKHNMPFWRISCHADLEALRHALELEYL

The target of this test is Protein phosphatase EYA2 (Homo sapiens) (UniProt O00167). The test can be described thus: Inhibitors of Eya2ED: Hit Confirmation in Primary Screen. The settings on record: Recombinant Eya2ED, OMFP fluorescence phosphatase assay; series mostly up to 76.9 µM. The text has this:
The Eya proteins (Eya1-4) were originally identified as essential co-activators of the Six1 transcription factor. […] Knockdown of Six1 decreases cancer cell proliferation and metastases in several different cancer models. […] A fluorescence-based HTS assay has been perfomed against the Molecular Libraries Small Molecule Repository (MLSMR) and has the AID 488837 in this database. After completion of the primary screen, hits were re-ordered and tested again in the primary screen in a 12 point titration. NIH Chemical Genomics Center [NCGC] NIH Molecular Libraries Probe Centers Network [MLPCN] MLPCN Grant: DA030559-01 Assay Submitter (PI): Rui Zhao, University of Colorado, Denver
The Eya2 enzyme was kindly provided by the laboratory of Dr. Rui Zhao. The 3-O-methyl-fluorescein phosphate (OMFP) substrate and all buffer reagents were purchased from Sigma Aldrich. qHTS Assay Setup: 1. Buffer- 50 mM HEPES pH 7.5, 50 mM NaCl, 5 uM MgCl2, 0.05% BSA, 1 mM DTT. 2. OMFP Stock- 10 mM solution prepared in 100% DMSO and stored in single use aliquots at -20C. Assay Procedure- 1. Dispense 1.5 ul per well of Eya2 at 0.2 uM in black medium binding 1536 well Greiner plate 2. Transfer 23 nl of compound and control compound (EGTA) to plate 3. Incubate at ambient for 10 minutes 4. Dispense 1.5 ul per well of OMFP at 50 uM 5. Incubate at ambient for 10 minutes 6. Read on ViewLux using Excitation = 485 nm, Emission = 525 nm
Take `CCOC(=O)c1ccc(N=C(CC)c2c(O)n(C)c(=O)n(C)c2=O)cc1`: the outcome was inactive.

With `O=C(O)C1C2CCC(O2)C1C(=O)Nc1cccc(Br)c1` (stereo not given), the outcome was inactive.

For the molecule `O=c1[nH]c(=O)n(C2CCCCC2)c(O)c1C1NCCc2ccccc21` (stereo not given), the result was inactive.

`Cn1c(O)c(/C=N/NC(=O)c2ccncc2)c(=O)n(C)c1=S`: the outcome was inactive.

As for `O=[N+]([O-])c1ccc(N2CCCC2)c2ccncc12`, the outcome was inactive.
